{
  "source": "PubChem BioAssay (NCATS)",
  "key": {"[1]": {"assay": "Cytotoxicity counterscreen for inhibitors of SARS-CoV-2 cell entry (AID 1645845; calls by dose curve; further: nearly all actives have a fitted effect of over 50% in size; further: potency means the concentration at half of the fitted maximal effect)", "in_short": "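Counterscreen run in the same HEK293-ACE2 line as the pseudotyped-particle entry assay, without particles. Viability after 48 h at 37 C was read as ATP luminescence, scaled between cell-containing and cell-free wells.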"}, "CRL-7250": {"tested_on": "CRL-7250", "assay": "qHTS assay to identify novel small-molecules to repurpose for Merkel cell carcinoma treatment (AID 1296009); further: nearly all actives have a fitted effect of over 60% in size", "conditions": "MCC and control cell lines, CellTiter-Glo viability, 72 h; series mostly up to 92 µM", "in_short": "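Dose-response viability screen; 72 hr exposure at 37 degree celsius; CellTiter-Glo added, 10 min room temperature, luminescence read; RLUs scaled between no-cell and DMSO wells.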"}, "[2]": {"assay": "Primary qHTS to identify inhibitors of SARS-CoV-2 cell entry (AID 1645846; calls by dose curve; further: nearly all actives have a fitted effect of over 45% in size)", "conditions": "activity change, negative = inhibition: at 57.1 µM (top of the series) unless noted", "in_short": "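Data are normalized to wells receiving SARS-CoV-2-S pseudoparticles and those given bald particles. Entry signal was luciferase luminescence in stable hACE2 Expi293F cells, 48 hr post-infection, after 1 hr compound pretreatment.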"}, "[3]": {"target": "Alpha-galactosidase (Coffea arabica) (UniProt Q42656)", "sequence (Q42656 whole entry, looked up)": "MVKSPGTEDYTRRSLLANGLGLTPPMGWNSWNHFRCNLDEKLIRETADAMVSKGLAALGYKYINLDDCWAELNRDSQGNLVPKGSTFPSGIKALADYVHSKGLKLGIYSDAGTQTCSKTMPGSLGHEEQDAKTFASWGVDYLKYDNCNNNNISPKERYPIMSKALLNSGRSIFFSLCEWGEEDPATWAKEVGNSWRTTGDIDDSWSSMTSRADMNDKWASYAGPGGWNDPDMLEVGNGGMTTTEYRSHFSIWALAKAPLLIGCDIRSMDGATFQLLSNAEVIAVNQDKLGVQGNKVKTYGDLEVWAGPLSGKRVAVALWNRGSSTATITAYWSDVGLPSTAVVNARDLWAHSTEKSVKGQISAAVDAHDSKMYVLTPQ", "assay": "Counterscreen for Glucocerebrosidase Inhibitors: qHTS Assay for Coffee Bean alpha-Galactosidase at pH 4.5 (AID 957)", "in_short": "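Enzyme is added first (2 nM final), then compounds titrated from 0.7 nM to 77 uM, then 80 uM 4-methylumbelliferyl alpha-D-galactopyranoside; after 20 min at room temperature a pH 10 NaOH/glycine stop precedes fluorescence reading at 365/440 nm.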"}, "[4]": {"target": "Alpha-galactosidase (Coffea arabica) (UniProt Q42656)", "assay": "Counterscreen for Glucocerebrosidase Inhibitors: qHTS Assay for Coffee Bean alpha-Galactosidase at pH 5.9 (AID 998)", "in_short": "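Enzyme 2 nM + cpd (0.7 nM–77 uM titration) + 4-MU-alpha-Gal 80 uM, pH 5.9 citrate/Tween-20, RT 20 min, NaOH/glycine stop pH 10, fluor 365/440. Normalized to no-enzyme and full-activity controls; Hill-fit AC50.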"}, "[5]": {"assay": "Validation screen for inhibitors of Lassa infection (AID 463096; calls by dose curve)"}, "[6]": {"assay": "Inducers of the Endoplasmic Reticulum Stress Response (ERSR) in human glioma: Validation (AID 504836)", "in_short": "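Stably transfected U87-MG glioma cells carrying a GRP78-based luciferase sensor; 16 h compound incubation. Luminescence end-point read 10 min after Bright-Glo addition at room temperature.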"}, "[7]": {"assay": "qHTS for Inhibitors of the Functional Ribonucleoprotein Complex (vRNP) of Lassa (LASV) Arenavirus: LASV Primary Screen - GLuc reporter signal (AID 1347082; calls by dose curve; tested in HEK293 reporter line; further: potency means the concentration at half of the fitted maximal effect; nearly all actives have a fitted effect of over 60% in size)"}, "[8]": {"assay": "qHTS Assay for Identifying Gametocytocidal Compounds (AID 743244);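 further: actives lower the fluorescent signal which means gametocytes are killed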", "conditions": "P. falciparum 3D7 stage III-V gametocytes, alamarBlue, 72 h; max response: stronger effect = lower value", "in_short": "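3D7 gametocytes, stages III–V, 20,000/well; cpd 72 h, 37 °C/5% CO2; + alamarBlue 24 h; fluor. Ex 525/Em 598.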"}, "[9]": {"assay": "Drug repurposing screens with cells derived from glioblastoma tumor samples (AID 1345199); further: nearly all actives have a fitted effect of over 40% in size", "conditions": "GBM patient neurospheres viability, ATP luminescence, 48 h; Potency: tumour line A; series mostly up to 45.9 µM", "in_short": "(§1)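 Primary testing used CD133+ neurospheres from four GBM patients, seven concentrations, 48 h exposure and ATP-based viability; confirmation added three slower-growing patient lines.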"}, "astro": {"tested_on": "astro", "assay": "Drug repurposing screens with cells derived from glioblastoma tumor samples (AID 1345199)", "conditions": "viability, ATP luminescence, 48 h; series mostly up to 45.9 µM", "in_short": "as §1"}},
  "note": "Inconclusive results are not listed. Where a call stands in place of a potency, no number is given. Activity calls are given as the source filed them. Unless noted, the call rests on the fitted dose curve; in most records, active means well fitted curve in the direction sought with a large enough effect; inconclusive means small, poorly fitted or top-dose-only effect, or another doubt; inactive means no such curve, though single readings can be large; an effect the other way counts as inactive or inconclusive.",
  "data": [
    {"compound": "COc1cc(-c2cc(-c3ccc(N4CCNCC4)cc3)cnc2C)cc(OC)c1OC", "values": [
      {"measurement": "Potency", "setting": "[1]", "result": "inactive"},
      {"measurement": "Potency", "setting": "CRL-7250", "result": "inactive"}
    ]},
    {"compound": "CCCOc1ccn2c(C(C)=O)cc(-c3ccccc3S(C)(=O)=O)c2c1", "values": [
      {"measurement": "Potency", "setting": "[1]", "result": "inactive"},
      {"measurement": "Potency", "setting": "[2]", "result": "inactive"},
      {"measurement": "Potency", "setting": "CRL-7250", "result": "inactive"}
    ]},
    {"compound": "CO[C@@H]1COCC[C@@H]1N[C@@H]1CC[C@@](C(=O)N2CCc3ncc(C(F)(F)F)cc3C2)(C(C)C)C1", "values": [
      {"measurement": "Potency", "setting": "[2]", "result": "inactive"},
      {"measurement": "Potency", "setting": "CRL-7250", "result": "inactive"}
    ]},
    {"compound": "Cc1nn(C)c2c1C(c1ccc(C(F)(F)F)cc1)C(C#N)=C(N)O2", "note": "(centres undefined)", "values": [
      {"measurement": "Potency", "setting": "[1]", "result": "inactive"},
      {"measurement": "Potency", "setting": "[2]", "result": "inactive"},
      {"measurement": "Potency", "setting": "CRL-7250", "result": "inactive"}
    ]},
    {"compound": "CCN(c1cc(C#CCN2CCOCC2)cc(C(=O)NCc2c(C)cc(C)[nH]c2=O)c1C)C1CCC(N(C)CCOC)CC1", "note": "(centres undefined)", "values": [
      {"measurement": "Potency", "setting": "[1]", "result": "inactive"},
      {"measurement": "Potency", "setting": "[2]", "result": "inactive"},
      {"measurement": "Potency", "setting": "CRL-7250", "result": "inactive"}
    ]},
    {"compound": "O=C(CCc1ccc(O)cc1)c1c(O)cc(O)cc1O", "values": [
      {"measurement": "outcome", "setting": "[3]", "result": "inactive"},
      {"measurement": "outcome", "setting": "[4]", "result": "inactive"},
      {"measurement": "Potency", "setting": "[5]", "result": "inactive"},
      {"measurement": "outcome", "setting": "[6]", "result": "inactive"},
      {"measurement": "Potency", "setting": "[1]", "result": "inactive"},
      {"measurement": "activity change, negative = inhibition", "setting": "[2]", "result": -19.9, "unit": "%"},
      {"measurement": "Potency", "setting": "CRL-7250", "result": "inactive"}
    ]},
    {"compound": "OC[C@H]1O[C@@H](Oc2cc(O)cc(/C=C/c3ccc(O)cc3)c2)[C@H](O)[C@@H](O)[C@@H]1O", "values": [
      {"measurement": "Potency", "setting": "[1]", "result": "inactive"},
      {"measurement": "Potency", "setting": "[2]", "result": "inactive"},
      {"measurement": "Potency", "setting": "CRL-7250", "result": "inactive"}
    ]},
    {"compound": "Cn1nccc1Nc1nccc(-c2ccn([C@H](CO)c3ccc(Cl)c(F)c3)c(=O)c2)n1", "values": [
      {"measurement": "Potency", "setting": "[1]", "result": "11.2 µM (active)"},
      {"measurement": "Potency", "setting": "CRL-7250", "result": "inactive"}
    ]},
    {"compound": "C[C@]12CC[C@H](O)C[C@H]1CC[C@@H]1C2CC[C@]2(C)[C@@H](C3=CC(=O)OC3)[C@@H](O)C[C@]12O", "note": "(some centres undefined)", "values": [
      {"measurement": "Potency", "setting": "[7]", "result": "6.31 µM (active)"}
    ]},
    {"compound": "C[C@]12CCC(=O)C[C@@H]1CC[C@@H]1[C@@H]2CC[C@@]2(C)[C@H]1CC[C@]2(C)O", "values": [
      {"measurement": "max response", "setting": "[8]", "result": "-5.63% (inactive)"},
      {"measurement": "Potency", "setting": "[9]", "result": "inactive"},
      {"measurement": "Potency", "setting": "astro", "result": "inactive"}
    ]}
  ]
}
